TDP1 block = qHTS Assay for Inhibitors of Tyrosyl-DNA Phosphodiesterase (TDP1) | 350,000 compounds, 0.28% hits | Tyrosyl-DNA phosphodiesterase 1 (Homo sapiens), Q9NUW8 | recombinant TDP1, AlphaScreen DNA substrate cleavage | Potency, µM (titrated, usually from 130 µM), most hits filed as inhibitors; further: nearly all actives have a fitted effect of over 40% in size
Target sequence (Q9NUW8 whole entry, looked up): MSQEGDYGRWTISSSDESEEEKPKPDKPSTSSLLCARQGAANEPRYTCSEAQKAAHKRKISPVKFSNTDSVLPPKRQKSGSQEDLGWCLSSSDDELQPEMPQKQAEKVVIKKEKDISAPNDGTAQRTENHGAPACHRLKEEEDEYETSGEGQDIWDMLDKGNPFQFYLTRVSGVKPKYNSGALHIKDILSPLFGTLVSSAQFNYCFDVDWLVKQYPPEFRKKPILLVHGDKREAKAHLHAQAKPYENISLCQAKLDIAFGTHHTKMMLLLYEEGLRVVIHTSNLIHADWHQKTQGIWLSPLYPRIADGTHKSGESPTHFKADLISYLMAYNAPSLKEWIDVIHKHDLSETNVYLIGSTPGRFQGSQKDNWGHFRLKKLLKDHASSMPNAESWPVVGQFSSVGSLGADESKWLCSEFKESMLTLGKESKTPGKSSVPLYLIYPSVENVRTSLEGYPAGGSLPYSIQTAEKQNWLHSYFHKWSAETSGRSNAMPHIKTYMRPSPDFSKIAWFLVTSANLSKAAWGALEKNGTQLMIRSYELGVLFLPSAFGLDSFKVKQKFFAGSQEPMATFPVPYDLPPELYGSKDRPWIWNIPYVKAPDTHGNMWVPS
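Here, a 5' biotin and 3' phosphotyrosine-FITC DNA oligonucleotide reports Tdp1 activity: intact substrate bridges AlphaScreen beads, while cleavage leaves a 3' phosphate and drops signal. All incubations at room temperature.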
TDP1 cell CPT = qHTS for Inhibitors of human tyrosyl-DNA phosphodiesterase 1 (TDP1): qHTS in cells in presence of CPT; chicken DT40 Tdp1-/-;hTDP1 cells + 20 nM CPT, ATP luminescence, 48 h; Potency, µM (highest dose often 46.2 µM), most hits filed as inhibitors; 420,000 compounds, 12% hits; AID 686979, 2013; further: nearly all actives have a fitted effect of over 55% in size
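Chicken DT40 Tdp1-/- cells complemented with human TDP1, 400 cells/well, exposed to compounds plus 20 nM camptothecin for at least 48 h at 37 C; viability read as ATP content by CellTiter-Glo luminescence.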
PLK1 PBD inh = qHTS for Inhibitors of PLK1-PDB (polo-like kinase 1 - polo-box domain): Primary Screen | Plk1 PBD binding of FITC phosphopeptide, fluorescence polarization | Potency, µM, hits mostly inhibitors | 360,000 compounds, 2.8% hits; further: series mostly up to about 57 µM; nearly all actives have a fitted effect of over 65% in size
DT40 TDP1 no CPT = qHTS for Inhibitors of human tyrosyl-DNA phosphodiesterase 1 (TDP1): qHTS in cells in absence of CPT. 420,000 compounds, 15% hits. Potency, µM (doses to about 46.2 µM), usual class: inhibitors. DT40 Tdp1-/- hTDP1 cells, no CPT, ATP luminescence, 48 h; further: nearly all actives have a fitted effect of over 55% in size
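A cellular qHTS used chicken DT40 cells lacking endogenous Tdp1 but carrying stably transfected human TDP1. Compounds were applied without camptothecin, and cell growth kinetics were judged by ATP-dependent luminescence after ≥48 hr.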
VDR inh = Inhibitors of the vitamin D receptor (VDR): qHTS | Vitamin D3 receptor (Homo sapiens), P11473 | VDR-SRC2-3 peptide fluorescence polarization, 2 h | Potency, µM, actives largely listed as inhibitors | 400,000 compounds, 0.93% hits
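Compounds are added to VDR with labelled SRC2-3 coactivator peptide and held 2 h at room temperature. Inhibition of the VDR–peptide interaction is then read as a change in fluorescence polarization.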
GCN5L2 inh = qHTS Assay for Inhibitors of GCN5L2; GCN5L2 HAT assay, ThioGlo1 CoA-SH fluorescence; 390,000 compounds, 0.21% hits; AID 504327, 2011; Potency, µM (top dose mostly 58.9 µM), most hits filed as inhibitors; Histone acetyltransferase KAT2A (Homo sapiens), Q92830
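GCN5L2 (20nM final) in 50mM HEPES, 0.1mM EDTA pH 7.5, 0.01% Tween-20 was preincubated 15 min at room temperature with compound, then given ThioGlo1 (50uM), H3(1-25) peptide (75uM) and acetyl-CoA (70uM); CoA-thiol fluorescence (Ex340/Em540) was read at 0 and 20 min.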
Numbers stand for hits; n = inactive; u = inconclusive; x = not tested or not shown; [ ] = dose if it differs, or a comment. An excerpt weighted towards active compounds, which were near 18% of everything screened. The call rests on the fitted dose curve; in most records, active means well fitted curve in the direction sought with a large enough effect; inconclusive means small, poorly fitted or top-dose-only effect, or another doubt; inactive means no such curve, though single readings can be large; an effect the other way counts as inactive or inconclusive.

SMILES | TDP1 block | TDP1 cell CPT | PLK1 PBD inh | DT40 TDP1 no CPT | VDR inh | GCN5L2 inh
CN(C)c1ccc(-c2ccnc3c2CC(C)(C(=O)NCCC(F)(F)F)O3)cc1 (stereo not drawn) | x | 7.3µM | n | 5.8µM | x | x
CCN1CCc2c(sc(-n3cccc3)c2C(C)NC(=O)Nc2ccccc2C)C1 (stereo not drawn) | n | u | x | 23µM | n | n
N#C/C(=C\c1cccs1)C(=O)c1ccccc1 | n | n | 6.7µM | u | n | n
Cc1ccc(S(=O)(=O)NN=Cc2cc(Cl)ccc2O)cc1 | x | n | n | n | n | x
O=C(CN(c1cc(Cl)ccc1Cl)S(=O)(=O)c1ccccc1)N1CCOCC1 | n | n | n | n | n | n
COC(=O)c1cccc(NC(=S)N2CCN(c3ccccc3F)CC2)c1 | x | n | n | u | n | n
Cc1ccccc1Cn1c(=N)n(CC(=O)c2ccco2)c2ccccc21 | n | 23µM | n | 16µM | n | n
O=C(c1ccc(F)cc1)N1CCN(c2ccccn2)CC1 | x | n | n | n | n | n
Cc1ccc(C)c(NS(=O)(=O)c2cc3c(cc2Cl)NC(=O)CO3)c1 | n | u | x | u | n | n
CC1(C(=O)NS(=O)(=O)c2cccc(C#N)c2)CCN1C(=O)c1ccco1 (stereo not drawn) | x | n | n | n | x | x
O=C(O)c1ccc(-c2sc(Nc3ccccc3)n[n+]2-c2ccccc2)cc1 | x | n | n | n | n | u
O=[N+]([O-])c1ccc2cn(C3OC(CO)C(O)C3O)nc2c1 (stereo not drawn) | x | u | n | u | x | x
COc1ccc(-c2cn3c(n2)sc2cc(C(=O)NCc4cccc(F)c4)ccc23)cc1 | n | u | x | u | n | n
Cc1cc(C(=O)N/N=C/c2ccc(N(C)C)cc2)c2ccccc2n1 | n | 2.9µM | n | 4.1µM | n | n
Cc1ccc(C#N)cc1 | n | x | x | x | x | x
CN1CCc2nc(NC(=O)c3cccc(S(=O)(=O)N4CCc5ccccc54)c3)sc2C1 | n | n | n | n | n | n
Cc1ccc(S(=O)(=O)c2nc(S(=O)(=O)CCO)sc2N2CCOCC2)cc1 | n | n | 30µM | n | n | n
O=C1c2ccccc2C(=O)c2c1ccc(C(=O)N1CCCCC1)c2NCCO | n | u | n | u | n | n
C[C@H]1C(c2cccc(Cl)c2)=NN(c2ccccc2)[C@@H]1CO | 40µM | x | x | x | n | u
O=C(CN1CCN(Cc2ccccc2)CC1)c1ccc(Br)cc1 | n | u | n | n | u | n
CCOC(=O)c1ccc(CN(Cc2ccc(OC)cc2)S(=O)(=O)c2cccc(C(F)(F)F)c2)cc1 | n | n | x | n | n | n
O=C(c1ccccc1)N1CCC(CC2CC(c3cccc(Br)c3)=NO2)(C(=O)NCC2CCCCC2)CC1 (stereo not drawn) | x | u | n | u | n | n
CN(Cc1ccccc1F)c1ncnc2sccc12 | n | u | n | 21µM | n | n
CC(C)Nc1ncnc2c1ncn2[C@H]1CN(Cc2ccc(-c3ccccc3)cc2)C[C@@H](CO)O1 | x | 4.61µM | n | 5.17µM | x | x
CN(C)S(=O)(=O)c1cccc(NC(=O)COC(=O)/C=C/c2ccc(Br)o2)c1 | x | n | n | n | n | n
SMILES | TDP1 block | TDP1 cell CPT | PLK1 PBD inh | DT40 TDP1 no CPT | VDR inh | GCN5L2 inh
c1csc(-c2nc3ccccc3[nH]2)c1 | n | n | n | n | n | n
Cc1ccc(C2=CSC3=NNC4(CCCCC4)NN23)cc1 | n | u | n | 23µM | n | n
O=c1oc2ccccc2c(NC(c2ccccc2)c2ccccc2)c1[N+](=O)[O-] | n | u | n | u | n | n
CCOC(=O)C1(C)CCCN1C(=O)c1ccc2ccccc2c1 (stereo not drawn) | x | u | n | 18.4µM | x | x
C[C@@H](C(=O)NC1CCCC1)N1C(=O)N2CCc3c([nH]c4ccccc34)[C@@]2(C)C1=O | x | 21µM | n | u | n | n
CCC(=O)c1ccc(OCC(=O)NC2CCN(Cc3ccccc3)CC2)cc1 | n | n | n | n | n | n
CCOC(=O)Nc1ccc2c(c1)N(C(=O)CCN1CCOCC1)c1ccccc1S2=O (stereo not drawn) | n | 3.7µM | n | 5.8µM | u | n
COc1ccc(-c2noc3c2-c2nc(-c4cccc(C)c4)sc2CC3)cc1 | x | n | n | n | n | n
COc1ccc2cc(C(=O)Nc3ccc(Cl)cc3)sc(=O)c2c1OC | n | n | n | u | n | n
COc1ccc(C(=O)On2c(-c3ccc(Br)cc3)nc3ccccc3c2=O)cc1 | n | u | n | 18.4µM | n | n
